Hits are enriched below; roughly 3.5% of the tested compounds scored in any of these assays.
Vc quorum ag-1: inducers of Vibrio cholerae quorum light production without autoinducers. activation, % at 18.7 µM. V. cholerae BH1578 lux reporter, luminescence, 6 h. 350,000 compounds, 0.16% hits. AID 588436; in the data active means activation mostly above about 9.7%, no sharp cut-off; inconclusive means no clear call, values can overlap the other calls; inactive means mostly below about 3.7%
Anthrax LF inh2: inhibitors of Bacillus anthracis lethal factor protease | P15917 | multiplex microsphere protease cleavage assay, LF | inhibition, % at 10 µM | 360,000 compounds, 0.12% hits | AID 588501; further: plate controls were buffer without enzyme for full effect and enzyme alone for no effect
Target sequence (P15917 whole entry, looked up): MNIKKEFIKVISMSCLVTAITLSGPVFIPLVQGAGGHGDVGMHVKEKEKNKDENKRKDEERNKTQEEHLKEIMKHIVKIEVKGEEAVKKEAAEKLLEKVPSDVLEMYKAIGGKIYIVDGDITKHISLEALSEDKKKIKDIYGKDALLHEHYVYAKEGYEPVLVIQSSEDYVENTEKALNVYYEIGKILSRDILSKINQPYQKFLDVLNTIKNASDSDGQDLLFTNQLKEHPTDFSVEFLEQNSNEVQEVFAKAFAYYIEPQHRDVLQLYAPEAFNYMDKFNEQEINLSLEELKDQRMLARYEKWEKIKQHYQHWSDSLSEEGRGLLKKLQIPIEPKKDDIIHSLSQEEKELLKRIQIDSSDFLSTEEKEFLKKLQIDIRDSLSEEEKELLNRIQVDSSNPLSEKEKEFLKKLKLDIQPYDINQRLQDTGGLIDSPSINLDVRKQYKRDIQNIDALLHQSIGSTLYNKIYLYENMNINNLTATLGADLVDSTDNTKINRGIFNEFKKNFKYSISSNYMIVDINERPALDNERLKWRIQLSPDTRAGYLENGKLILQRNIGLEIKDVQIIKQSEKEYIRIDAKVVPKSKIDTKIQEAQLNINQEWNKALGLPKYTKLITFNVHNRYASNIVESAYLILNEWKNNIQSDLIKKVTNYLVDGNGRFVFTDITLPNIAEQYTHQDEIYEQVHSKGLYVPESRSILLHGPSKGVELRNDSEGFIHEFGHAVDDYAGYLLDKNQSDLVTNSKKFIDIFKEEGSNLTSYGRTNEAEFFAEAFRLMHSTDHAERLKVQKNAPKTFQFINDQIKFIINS
BoNT F protease: inhibitors of Botulinum neurotoxin F light chain protease; inhibition, % at 10 µM; 360,000 compounds, 0.22% hits; Multiplex microsphere protease cleavage assay, flow cytometry; in the data active means inhibition above about 35%, passing the limit was not always enough; inconclusive means no clear call, values can overlap the other calls; further: plate controls were buffer without enzyme for full effect and enzyme alone for no effect
Autofluor counter: counter-screen for toxin protease inhibitors: compound fluorescence | compound autofluorescence counterscreen, microsphere flow cytometry; active compounds read high | 360,000 compounds, 3.1% hits | fluorescence intensity (no concentration beside the values) | AID 624483; in the data active means fluorescence intensity above about 16000; inconclusive means no clear call, values can overlap the other calls
BoNT-A LC inh2: inhibitors of Botulinum neurotoxin A light chain protease; 360,000 compounds, 0.17% hits; inhibition, % at 10 µM; AID 588499; multiplex microsphere protease substrate cleavage, flow cytometry; further: plate controls were buffer without enzyme for full effect and enzyme alone for no effect
Vc quorum ag-2: quorum light induction in BH1578 reporter strain; 620 tested, under 10 active; AID 602243; V. cholerae BH1578 lux reporter, luminescence, 6 h; shares compounds with Vc quorum ag-1; activation, % at 50 µM; call rule not given here
An asterisk follows results filed as active; i = inactive; ? = inconclusive; . = no result shown. Unless noted, no stated cut-off is given here; in the data, active means inhibition above about 30%; inconclusive means no clear call, values can overlap the other calls; inactive means below that.

SMILES	Vc quorum ag-1	Anthrax LF inh2	BoNT F protease	Autofluor counter	BoNT-A LC inh2	others
CCOC(=O)C1=C(C)NC(SC)=NC1c1ccc(OC)cc1 (stereo not drawn)	25.4	-4.3	-4.7	3011	-0.6	Vc quorum ag-2=0.3
Cc1cc(C(C)(C)C)oc1C(=O)OCC(=O)NC1CCCCC1	145.3*	-0.9	-4.3	3059	0.4	Vc quorum ag-2=25.6
CCOCCCN1CC(C(=O)NCCc2ccc(C)cc2)CC1=O (stereo not drawn)	16.7*	3.9	2.8	2784	-0.5	Vc quorum ag-2=0.4
O=P(Nc1ccccc1)(Nc1ccccc1)Oc1cccc(Cl)c1	i	-18.1	18.5	17171*	?
Cc1ccc(S(=O)(=O)N2CCN(C(=O)COC(=O)/C=C/c3ccc(F)cc3)CC2)c(C)c1	1.8	4.3	6.6	6023	1.1	Vc quorum ag-2=0.0
CN(c1ccccc1)S(=O)(=O)c1nnc(NC(=O)C2CCCCC2)s1	18.8*	0.2	7.1	4390	0.3	Vc quorum ag-2=0.4
C=CCn1c(-c2cc(OC)cc(OC)c2)n[nH]c1=S	22.2*	1.0	-7.2	2793	-0.1	Vc quorum ag-2=0.1
Cc1cc(C)nc(N2CCCC(C(=O)NCc3cccc(C(F)(F)F)c3)C2)n1 (stereo not drawn)	-0.3	0.1	-15.4	8636	-1.2
CN=c1scc(-c2ccc(F)cc2)n1/N=C/c1ccc(O)c(O)c1	-0.2	-2.7	-6.6	2665	-0.3
CC(C)C(NC(=O)c1ccc(S(=O)(=O)N2CCOCC2)cc1)c1nc2ccccc2[nH]1 (stereo not drawn)	14.3	-2.9	-3.2	22568*	-0.5	Vc quorum ag-2=0.3
COc1ccc2c(c1OC)C(=O)N(c1nccs1)C2	12.5	1.3	-1.0	3246	0.5	Vc quorum ag-2=0.0
O=C(Cn1nc(C(F)(F)F)c2c1CCC2)Nc1ccccc1C(F)(F)F	-0.3	2.4	-11.3	5177	-0.4
O=C(CN1CCN(c2ccccn2)CC1)N1c2ccccc2Sc2ccc(C(F)(F)F)cc21	-5.3	-2.3	-6.8	17711*	-3.6
COc1ccc(-c2cc(C(=O)NCc3cccnc3)no2)cc1OC	-1.0	2.7	6.7	7942	0.2
CN1CCN(C(=O)COc2ccc(S(=O)(=O)NCc3ccccc3)cc2Cl)CC1	i	-6.9	-3.0	9545	0.2
O=C(NCCC(=O)N1CCCCC1)c1ccc(Br)cc1	10.8	0.6	2.1	5730	2.0	Vc quorum ag-2=5.6
COCCCn1c(=O)c2sccc2n(Cc2cc(C(=O)OC)ccc2OC)c1=O	-0.5	-6.5	?	3977	0.9
CC(C(=O)Nc1ccc(C(=O)O)cc1)N1C(=O)c2ccccc2C1=O (stereo not drawn)	-5.9	-2.5	-1.8	20892*	-0.3
CN(C(=O)c1cc2ccccc2o1)c1c(N)n(Cc2ccccc2)c(=O)[nH]c1=O	-0.2	7.0	-2.0	2947	0.3
O=C(CSc1nc2nn(-c3ccccc3)c(=O)c-2c2n1CCCCC2)c1ccc(O)c(O)c1	-0.3	-1.3	-10.6	3816	-0.5
O=C(OCc1cc(=O)n2ccsc2n1)c1ccc(OC(F)F)cc1	12.8	1.4	3.0	4978	1.7	Vc quorum ag-2=0.0
COc1ccc(-c2nnc(-c3cccnc3)o2)cc1OC	-0.2	-1.6	-9.3	24717*	-7.2
Cc1ccc(-c2nc(NCc3ccc(F)cc3)n(S(C)(=O)=O)n2)cc1	1.0	2.2	2.5	4499	-0.9
COc1ccccc1N1CCN(C(=O)CCn2c(=O)[nH]c3ccccc3c2=O)CC1	i	-1.4	-2.0	22600*	?
CN(C)S(=O)(=O)c1cccc(NC(=O)COC(=O)c2ccc(Br)o2)c1	14.3	-3.6	10.2	4387	1.9	Vc quorum ag-2=-0.2
SMILES	Vc quorum ag-1	Anthrax LF inh2	BoNT F protease	Autofluor counter	BoNT-A LC inh2	others
Cc1cccc(-c2cc3nc4c(c(N5CCC6(CC5)OCCO6)n3n2)CCCC4)c1	1.4	-4.8	-4.7	9637	-0.9	Vc quorum ag-2=-0.1
CCOC(=O)C1CCCN(C(=O)CN2C(=O)c3ccccc3C2=O)C1 (stereo not drawn)	-2.9	-1.3	-0.6	20127*	?
ONC(=Nc1ccccc1Cl)c1c(F)cccc1F	-0.3	-9.4	-4.6	4480	-1.4
O=C(C1CCC(C(=O)N2CCc3ccccc32)CC1)N1CCc2ccccc21 (stereo not drawn)	-0.2	1.6	-3.8	2801	-0.6
COc1ccc(NC(=O)CSc2ccc3c(c2)OCCO3)cc1OC	25.0*	-4.3	-12.0	2252	-0.9	Vc quorum ag-2=0.0
O=[N+]([O-])c1cccc(-c2ncc3ccccn23)c1	i	2.0	-4.8	4652	6.7
CC1(C)CC(=O)C(C=Nc2ccccc2)=C(O)C1	0.2	-4.3	-10.0	2613	-0.4
CCOc1ccc(CN(CC)C(=O)c2ccc3c(c2)[nH]c(=O)c(=O)n3CC)cc1OC	-2.2	-4.8	-27.1	3524	0.6
COc1ccc(N2CC(C(=O)Nc3cc(C(F)(F)F)ccc3N3CCCC3)CC2=O)c(OC)c1 (stereo not drawn)	19.3	-3.0	-11.1	5753	0.3	Vc quorum ag-2=4.9
O=C(c1ccccc1)N1CCC(c2nc(-c3ccc(S(=O)(=O)N4CCOCC4)cc3)no2)CC1	6.6	-1.9	-4.2	3260	-0.1	Vc quorum ag-2=0.7
CCn1c(SCC(=O)Nc2ccc3c(c2)OCCO3)nnc1-c1ccccn1	12.5	-1.9	-31.4	13400	-1.7	Vc quorum ag-2=0.1
CC(C)(C)c1nc(N2CCN(C(=O)c3ccco3)CC2)c2nnn(Cc3ccccc3)c2n1	16.7*	-4.2	-4.7	8630	-0.4	Vc quorum ag-2=0.1
NC(=O)CSc1nnc(Cn2c(=O)sc3ccccc32)n1-c1ccccc1	-0.1	-9.4	-3.8	5641	0.1
CS(=O)(=O)N1CCN(C(=O)c2ccccc2F)CC1	-0.5	7.0	21.4	4014	0.9
Cc1cccc(N2CCN(C(=O)C34CC5CC(CC(C5)C3)C4)CC2)c1C	22.2*	-5.4	5.2	3144	0.3	Vc quorum ag-2=0.7
O=C(COC(=O)c1ccc(Br)cc1)NC1CCCC1	131.4*	11.9	8.1	3701	3.8	Vc quorum ag-2=58.0
COC(=O)c1sccc1NC(=O)c1ccc(OC)cc1OC	-1.6	-0.7	-2.4	2334	-0.1
Cc1cc2nc(-c3ccc(F)cc3)c(Cc3ccccc3)n2c(C)c1Br	.	3.2	3.5	5770	1.6
COC(=O)c1cnn(-c2nc(-c3ccccc3)cs2)c1N	70.0*	-3.2	7.3	2955	2.5	Vc quorum ag-2=-0.2
CCOc1ccc(C(=O)N(CN2CCCC2=O)c2cccc(Cl)c2)cc1	-2.8	1.7	-3.3	4259	-0.3
Cc1cccc(NC(=O)c2c(O)c3ccccc3n(C)c2=O)c1	70.3*	-13.4	12.1	4235	0.5	Vc quorum ag-2=0.0
CNC(=O)c1cc2cc(OC)ccc2n1CCN(Cc1ccccc1)Cc1ccccc1	25.0*	-0.4	-9.1	2625	-0.6	Vc quorum ag-2=0.4
NS(=O)(=O)c1cccc(NC(=O)CN2C(=O)C(=O)N(Cc3ccccc3)C2=O)c1	0.0	-5.7	0.2	3238	-0.4
CCC(O)(CCN1CCCCC1)c1ccccc1 (stereo not drawn)	12.5	3.2	1.4	3344	1.0	Vc quorum ag-2=0.0
O=[N+]([O-])c1ccc(Oc2ccc(S(=O)(=O)N3CCOCC3)cn2)cc1	i	0.8	4.6	6469	0.2
CCOC(=O)c1cnc2nc(C(F)(F)F)[nH]n2c1=O	16.7*	-6.0	5.0	9362	0.5	Vc quorum ag-2=0.4
COc1ccc(CNc2nc3nc(C)c(Cl)c(C)n3n2)cc1	-0.7	2.4	14.1	4098	-2.0
COCCNC(=O)C1(C)CCCN(Cc2ccc(-n3ccnc3)cc2)C1 (stereo not drawn)	i	-3.3	-5.2	2992	0.0

Bioassay records (PubChem)
